Measured values taken from the supplement of paper PMC11006884.
Targets with a hit are over-represented here; the source holds about 6,500 in all. About 2% of all pairs of compound and target were hits. Values without a mark were called inactive.

Compound: COC(=O)C#Cc1ccccc1 [methyl 3-phenylpropiolate]
Experiment: log2 ratio of iodoacetamide-alkyne labeling of the cysteine site, DMSO over compound (competition); higher = stronger covalent engagement of the cysteine by the compound, active = 1 or more
Conditions: 500 µM; treatment time 1 h; system: HEK293T cell lysate
Summary of the method: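 For each cysteine, the log2 competition ratio is mean control-channel reporter intensity over mean compound-channel reporter intensity. HEK293T lysate (2 mg/mL) was exposed to vehicle or electrophile (500 µM, 1 h, ambient temperature), labelled with iodoacetamide alkyne (1 h), clicked to sCIP-TMT reagents, digested overnight with trypsin at 37 °C, streptavidin-enriched and analysed by Orbitrap Eclipse LC-MS/MS with FAIMS and FragPipe. Cysteines quantified in only one of three replicates, each with duplicate channels, were excluded.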

UniProt Q9NRP0, sequence (Q9NRP0 whole entry): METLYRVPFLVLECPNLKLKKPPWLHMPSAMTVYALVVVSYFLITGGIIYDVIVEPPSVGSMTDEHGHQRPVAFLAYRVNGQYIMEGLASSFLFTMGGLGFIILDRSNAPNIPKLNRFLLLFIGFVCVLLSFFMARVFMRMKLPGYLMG
UniProt Q9Y4P8, sequence (Q9Y4P8 whole entry): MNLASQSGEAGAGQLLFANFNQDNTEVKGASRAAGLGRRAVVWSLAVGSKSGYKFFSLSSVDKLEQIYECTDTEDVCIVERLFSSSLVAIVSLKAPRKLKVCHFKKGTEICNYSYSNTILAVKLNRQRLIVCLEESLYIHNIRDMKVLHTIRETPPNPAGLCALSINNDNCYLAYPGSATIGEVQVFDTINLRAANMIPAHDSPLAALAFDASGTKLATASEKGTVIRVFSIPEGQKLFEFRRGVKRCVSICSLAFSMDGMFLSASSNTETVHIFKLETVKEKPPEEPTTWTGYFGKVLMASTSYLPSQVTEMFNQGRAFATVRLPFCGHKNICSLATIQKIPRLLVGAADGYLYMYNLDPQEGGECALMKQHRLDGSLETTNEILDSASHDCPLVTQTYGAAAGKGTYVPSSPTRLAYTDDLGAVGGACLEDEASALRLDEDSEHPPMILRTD
UniProt Q9H6R4, sequence (Q9H6R4 whole entry): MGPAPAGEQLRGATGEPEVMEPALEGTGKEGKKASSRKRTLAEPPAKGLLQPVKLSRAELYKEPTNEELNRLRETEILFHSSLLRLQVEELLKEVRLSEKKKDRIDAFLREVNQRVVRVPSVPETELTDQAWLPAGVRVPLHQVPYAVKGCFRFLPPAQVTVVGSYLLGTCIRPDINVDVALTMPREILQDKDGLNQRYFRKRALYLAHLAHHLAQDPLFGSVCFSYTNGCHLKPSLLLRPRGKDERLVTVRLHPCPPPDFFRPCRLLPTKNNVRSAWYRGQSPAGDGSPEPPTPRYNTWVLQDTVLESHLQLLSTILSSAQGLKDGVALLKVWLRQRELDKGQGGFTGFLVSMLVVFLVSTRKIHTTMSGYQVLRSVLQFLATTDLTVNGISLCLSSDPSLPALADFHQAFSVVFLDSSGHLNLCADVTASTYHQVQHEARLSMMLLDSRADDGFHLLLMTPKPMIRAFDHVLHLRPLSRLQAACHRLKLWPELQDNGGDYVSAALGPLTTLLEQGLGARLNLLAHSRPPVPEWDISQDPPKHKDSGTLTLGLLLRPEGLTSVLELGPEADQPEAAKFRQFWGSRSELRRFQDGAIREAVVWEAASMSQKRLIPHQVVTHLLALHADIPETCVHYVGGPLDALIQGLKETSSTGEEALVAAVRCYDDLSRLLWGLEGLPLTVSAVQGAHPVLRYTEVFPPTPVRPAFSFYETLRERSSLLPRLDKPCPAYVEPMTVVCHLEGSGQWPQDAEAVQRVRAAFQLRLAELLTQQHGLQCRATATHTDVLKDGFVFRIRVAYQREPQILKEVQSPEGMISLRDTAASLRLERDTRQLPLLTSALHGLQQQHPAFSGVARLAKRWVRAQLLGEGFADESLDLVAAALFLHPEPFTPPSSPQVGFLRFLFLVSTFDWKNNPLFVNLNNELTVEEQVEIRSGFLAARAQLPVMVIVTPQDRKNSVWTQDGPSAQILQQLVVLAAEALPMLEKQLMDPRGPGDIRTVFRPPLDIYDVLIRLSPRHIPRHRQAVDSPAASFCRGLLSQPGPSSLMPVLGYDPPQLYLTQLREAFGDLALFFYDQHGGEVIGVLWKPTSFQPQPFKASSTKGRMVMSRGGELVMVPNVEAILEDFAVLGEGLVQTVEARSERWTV
UniProt Q9UKV3, sequence (Q9UKV3 whole entry, looked up): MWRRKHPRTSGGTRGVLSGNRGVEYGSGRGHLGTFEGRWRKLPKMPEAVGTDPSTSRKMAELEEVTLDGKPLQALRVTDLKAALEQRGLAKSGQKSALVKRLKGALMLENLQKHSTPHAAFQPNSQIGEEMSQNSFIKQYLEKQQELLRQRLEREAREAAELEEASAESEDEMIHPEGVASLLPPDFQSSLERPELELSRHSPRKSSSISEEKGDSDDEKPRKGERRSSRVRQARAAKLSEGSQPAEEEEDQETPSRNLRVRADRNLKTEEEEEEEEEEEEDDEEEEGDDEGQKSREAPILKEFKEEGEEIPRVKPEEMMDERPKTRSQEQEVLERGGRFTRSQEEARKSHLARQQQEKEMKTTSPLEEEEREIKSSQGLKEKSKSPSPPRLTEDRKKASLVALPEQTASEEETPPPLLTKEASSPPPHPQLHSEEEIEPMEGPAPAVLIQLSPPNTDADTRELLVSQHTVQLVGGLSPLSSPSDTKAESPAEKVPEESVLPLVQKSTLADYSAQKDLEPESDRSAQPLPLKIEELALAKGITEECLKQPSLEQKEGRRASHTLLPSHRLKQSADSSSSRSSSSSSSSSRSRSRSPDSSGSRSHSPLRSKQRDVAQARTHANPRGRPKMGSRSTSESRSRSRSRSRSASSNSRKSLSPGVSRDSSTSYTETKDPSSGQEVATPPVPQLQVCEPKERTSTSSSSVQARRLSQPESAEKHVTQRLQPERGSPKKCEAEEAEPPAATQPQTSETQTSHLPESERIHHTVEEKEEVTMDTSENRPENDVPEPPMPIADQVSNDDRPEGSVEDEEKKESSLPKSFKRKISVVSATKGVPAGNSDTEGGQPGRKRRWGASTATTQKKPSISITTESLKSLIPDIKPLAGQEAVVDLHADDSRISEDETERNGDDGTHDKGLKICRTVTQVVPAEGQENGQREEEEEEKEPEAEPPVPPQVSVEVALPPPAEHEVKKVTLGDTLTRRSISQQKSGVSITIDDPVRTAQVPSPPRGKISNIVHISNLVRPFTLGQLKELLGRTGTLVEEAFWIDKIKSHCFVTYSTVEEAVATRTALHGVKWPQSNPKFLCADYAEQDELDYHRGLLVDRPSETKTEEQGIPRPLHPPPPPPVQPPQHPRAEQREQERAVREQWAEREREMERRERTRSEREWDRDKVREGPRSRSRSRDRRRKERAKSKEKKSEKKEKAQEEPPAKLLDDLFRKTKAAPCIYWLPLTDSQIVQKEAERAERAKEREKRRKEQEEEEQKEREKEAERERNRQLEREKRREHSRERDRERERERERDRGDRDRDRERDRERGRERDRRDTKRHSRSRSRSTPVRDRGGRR
UniProt Q9Y3Z3, sequence (Q9Y3Z3 whole entry, looked up): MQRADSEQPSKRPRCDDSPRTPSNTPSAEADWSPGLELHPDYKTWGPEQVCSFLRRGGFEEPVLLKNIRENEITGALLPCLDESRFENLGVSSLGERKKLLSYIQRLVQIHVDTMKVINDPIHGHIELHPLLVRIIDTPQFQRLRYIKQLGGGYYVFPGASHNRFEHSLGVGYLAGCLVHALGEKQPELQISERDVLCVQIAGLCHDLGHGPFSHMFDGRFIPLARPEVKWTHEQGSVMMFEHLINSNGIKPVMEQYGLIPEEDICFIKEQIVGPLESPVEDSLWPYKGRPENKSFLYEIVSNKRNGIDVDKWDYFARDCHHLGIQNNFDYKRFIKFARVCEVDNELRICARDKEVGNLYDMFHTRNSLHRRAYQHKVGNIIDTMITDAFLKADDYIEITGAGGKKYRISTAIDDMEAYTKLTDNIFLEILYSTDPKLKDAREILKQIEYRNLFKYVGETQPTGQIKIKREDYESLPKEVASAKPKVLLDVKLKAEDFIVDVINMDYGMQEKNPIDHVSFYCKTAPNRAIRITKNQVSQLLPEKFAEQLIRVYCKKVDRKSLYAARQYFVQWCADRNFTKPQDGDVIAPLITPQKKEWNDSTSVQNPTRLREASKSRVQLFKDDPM
UniProt Q9UER7, sequence (Q9UER7 whole entry, looked up): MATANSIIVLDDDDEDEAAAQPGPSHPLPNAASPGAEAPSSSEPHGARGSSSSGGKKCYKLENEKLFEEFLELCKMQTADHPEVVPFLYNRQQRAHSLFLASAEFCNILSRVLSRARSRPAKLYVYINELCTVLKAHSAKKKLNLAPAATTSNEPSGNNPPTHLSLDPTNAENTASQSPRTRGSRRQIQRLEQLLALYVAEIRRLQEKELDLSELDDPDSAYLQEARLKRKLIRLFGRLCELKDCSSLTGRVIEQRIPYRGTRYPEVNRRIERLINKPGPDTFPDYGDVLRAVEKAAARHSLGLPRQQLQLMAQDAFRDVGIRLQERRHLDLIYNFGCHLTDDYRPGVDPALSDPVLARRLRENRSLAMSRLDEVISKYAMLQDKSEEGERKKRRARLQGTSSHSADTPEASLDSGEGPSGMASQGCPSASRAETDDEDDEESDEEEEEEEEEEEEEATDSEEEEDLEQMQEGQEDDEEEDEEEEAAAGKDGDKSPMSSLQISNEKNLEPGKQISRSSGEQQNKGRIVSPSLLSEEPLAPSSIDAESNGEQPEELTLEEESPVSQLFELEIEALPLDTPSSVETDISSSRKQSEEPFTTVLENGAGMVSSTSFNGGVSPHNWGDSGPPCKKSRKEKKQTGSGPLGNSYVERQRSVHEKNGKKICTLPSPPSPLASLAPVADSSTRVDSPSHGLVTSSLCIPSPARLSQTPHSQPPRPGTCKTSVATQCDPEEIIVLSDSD
UniProt Q9BWD1, sequence (Q9BWD1 whole entry, looked up): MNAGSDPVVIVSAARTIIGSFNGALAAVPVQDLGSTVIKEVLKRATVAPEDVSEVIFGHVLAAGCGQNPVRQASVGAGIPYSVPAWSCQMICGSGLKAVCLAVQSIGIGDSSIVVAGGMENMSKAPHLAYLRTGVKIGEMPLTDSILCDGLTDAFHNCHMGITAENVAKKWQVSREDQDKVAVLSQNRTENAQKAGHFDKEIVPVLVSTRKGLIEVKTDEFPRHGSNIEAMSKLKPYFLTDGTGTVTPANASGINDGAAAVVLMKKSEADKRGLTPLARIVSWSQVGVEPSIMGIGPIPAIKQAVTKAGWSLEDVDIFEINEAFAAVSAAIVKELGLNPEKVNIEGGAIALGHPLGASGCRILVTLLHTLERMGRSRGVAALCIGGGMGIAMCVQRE
UniProt Q9H6K4, sequence (Q9H6K4 whole entry): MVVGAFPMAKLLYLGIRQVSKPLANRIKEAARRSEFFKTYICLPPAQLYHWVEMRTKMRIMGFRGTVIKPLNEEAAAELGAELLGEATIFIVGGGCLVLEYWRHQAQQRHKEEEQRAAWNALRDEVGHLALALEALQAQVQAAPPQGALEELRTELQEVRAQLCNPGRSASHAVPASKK

| Target | log2 ratio of iodoacetamide-alkyne labeling |
| --- | --- |
| STRAP C305 (UniProt Q9Y3F4) | 0.0837 |
| BCLAF1 C688 (UniProt Q9NYF8) | 0.524 |
| ZYG11B C643 (UniProt Q9C0D3) | 0.222 |
| ASPSCR1 C224 (UniProt Q9BZE9) | 1.02 (active) |
| C11orf68 C222 (UniProt Q9H3H3) | 0.528 |
| UniProt Q9BWW4_C80 | 0.318 |
| FAM83D C19 (UniProt Q9H4H8) | 1.11 (active) |
| WIPI2 C393 (UniProt Q9Y4P8) | 1.22 (active) |
| FAM83D C15 (UniProt Q9H4H8) | 1.11 (active) |
| MDN1 C43 (UniProt Q9NU22) | 1.32 (active) |
| RRBP1 C892 (UniProt Q9P2E9) | 0.291 |
| UNC45A C420 (UniProt Q9H3U1) | 0.56 |
| TLN1 C2243 (UniProt Q9Y490) | 0.0807 |
| ACAT2 C360 (UniProt Q9BWD1) | -0.0247 |
| PUS7L C142 (UniProt Q9H0K6) | -0.0378 |
| UniProt Q9NWY4_C17 | 0.873 |
| TNKS1BP1 C1337 (UniProt Q9C0C2) | 1.01 (active) |
| OPA3 C164 (UniProt Q9H6K4) | 0.331 |
| TCAF1 C488 (UniProt Q9Y4C2) | 0.36 |
| ACIN1 C691 (UniProt Q9UKV3) | 0.212 |
| RCL1 C13 (UniProt Q9Y2P8) | -0.0901 |
| KBTBD4 C455 (UniProt Q9NVX7) | 0.248 |
| UniProt Q9NWR8_C324 | 1.65 (active) |
| HECTD1 C1995 (UniProt Q9ULT8) | 0.345 |
| POLE4 C84 (UniProt Q9NR33) | -0.0179 |
| UTP6 C309 (UniProt Q9NYH9) | 0.0486 |
| FARSB C195 (UniProt Q9NSD9) | 0.621 |

| Target | log2 ratio of iodoacetamide-alkyne labeling |
| --- | --- |
| UniProt Q9P260_C624 | 0.299 |
| UniProt Q9HBK9_C32 | 1.1 (active) |
| GPHN C293 (UniProt Q9NQX3) | 1.12 (active) |
| MIOS C321 (UniProt Q9NXC5) | 0.126 |
| TBCD C234 (UniProt Q9BTW9) | 0.281 |
| NOL6 C1034 (UniProt Q9H6R4) | 1.81 (active) |
| DAXX C338 (UniProt Q9UER7) | 0.306 |
| DLGAP4 C736 (UniProt Q9Y2H0) | 0.69 |
| TLN1 C2161 (UniProt Q9Y490) | -0.0698 |
| UNC45A C34 (UniProt Q9H3U1) | 0.0992 |
| AASS C87 (UniProt Q9UDR5) | 0.102 |
| UniProt Q9Y3D0_C93 | 0.0692 |
| AFG3L2 C525 (UniProt Q9Y4W6) | 0.198 |
| MTPAP C242 (UniProt Q9NVV4) | 0.146 |
| ANKFY1 C675 (UniProt Q9P2R3) | 0.216 |
| CD2AP C540 (UniProt Q9Y5K6) | 0.456 |
| CCDC88C C1520 (UniProt Q9P219) | 1.15 (active) |
| SAP30BP C127 (UniProt Q9UHR5) | 1.3 (active) |
| UniProt Q9Y2D5_C296 | 0.394 |
| MLXIP C738 (UniProt Q9HAP2) | -0.0833 |
| SMARCAD1 C772 (UniProt Q9H4L7) | 1 (active) |
| UniProt Q9Y3B4_C83 | 0.2 |
| SAMHD1 C80 (UniProt Q9Y3Z3) | 0.175 |
| MRPS18C C90 (UniProt Q9Y3D5) | 0.167 |
| GNL3 C234 (UniProt Q9BVP2) | 0.259 |
| ITSN2 C810 (UniProt Q9NZM3) | 0.0149 |
| HOOK1 C432 (UniProt Q9UJC3) | 0.385 |

| Target | log2 ratio of iodoacetamide-alkyne labeling |
| --- | --- |
| LARS C573 (UniProt Q9P2J5) | 0.342 |
| RUVBL2 C227 (UniProt Q9Y230) | 0.198 |
| UniProt Q9UBD5_C158 | 1.13 (active) |
| XPO4 C1149 (UniProt Q9C0E2) | 0.048 |
| ITSN2 C1194 (UniProt Q9NZM3) | -0.296 |
| DERA C118 (UniProt Q9Y315) | 0.275 |
| FAM120A C279 (UniProt Q9NZB2) | -0.00137 |
| UniProt Q9BYV8_C171 | 0.361 |
| FAM120A C892 (UniProt Q9NZB2) | 1.45 (active) |
| CHORDC1 C5 (UniProt Q9UHD1) | -0.0481 |
| NAT10 C489 (UniProt Q9H0A0) | 0.0616 |
| UBE2O C400 (UniProt Q9C0C9) | -0.416 |
| OSTC C14 (UniProt Q9NRP0) | 0.193 |
| LIMD1 C305 (UniProt Q9UGP4) | 1.43 (active) |
| EXOC6B C68 (UniProt Q9Y2D4) | -0.0384 |
| ZDBF2 C628 (UniProt Q9HCK1) | 0.47 |
| LANCL2 C49 (UniProt Q9NS86) | -0.064 |
| TACC3 C206 (UniProt Q9Y6A5) | -0.132 |
| NAT10 C486 (UniProt Q9H0A0) | 0.0616 |
| NCDN C3 (UniProt Q9UBB6) | 1.66 (active) |
| ATXN10 C354 (UniProt Q9UBB4) | 1.32 (active) |
| FANCI C56 (UniProt Q9NVI1) | 0.281 |
| GNE C357 (UniProt Q9Y223) | 0.234 |
| TNKS1BP1 C1324 (UniProt Q9C0C2) | 1.18 (active) |
| SMC4 C190 (UniProt Q9NTJ3) | 0.109 |
